biological target: Fibroblast growth factor receptor 3 (Homo sapiens) (UniProt P22607); details: at 1 µM;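 further: values reported are mean percent inhibition of FGFR3 activity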
Sequence (P22607 23-806 limits assumed): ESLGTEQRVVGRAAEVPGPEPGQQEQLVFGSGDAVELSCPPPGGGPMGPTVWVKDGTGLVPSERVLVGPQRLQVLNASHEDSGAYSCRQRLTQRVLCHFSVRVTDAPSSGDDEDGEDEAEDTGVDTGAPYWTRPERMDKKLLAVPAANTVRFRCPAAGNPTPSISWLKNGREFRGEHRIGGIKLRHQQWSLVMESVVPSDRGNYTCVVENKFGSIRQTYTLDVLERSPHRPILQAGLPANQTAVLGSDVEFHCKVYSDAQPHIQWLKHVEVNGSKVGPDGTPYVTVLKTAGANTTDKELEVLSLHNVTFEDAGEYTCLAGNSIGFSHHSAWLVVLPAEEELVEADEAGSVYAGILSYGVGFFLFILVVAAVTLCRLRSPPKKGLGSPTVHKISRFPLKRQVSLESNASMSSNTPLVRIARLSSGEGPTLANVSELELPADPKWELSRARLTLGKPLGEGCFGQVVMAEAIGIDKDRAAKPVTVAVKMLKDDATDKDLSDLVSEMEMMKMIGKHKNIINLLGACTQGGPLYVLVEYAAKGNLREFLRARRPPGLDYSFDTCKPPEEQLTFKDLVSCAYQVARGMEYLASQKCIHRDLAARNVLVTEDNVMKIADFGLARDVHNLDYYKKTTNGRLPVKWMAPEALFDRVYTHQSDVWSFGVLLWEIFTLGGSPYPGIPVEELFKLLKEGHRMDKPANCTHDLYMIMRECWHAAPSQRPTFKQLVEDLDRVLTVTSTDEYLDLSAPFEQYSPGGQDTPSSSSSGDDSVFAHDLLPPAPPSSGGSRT

SMILES	inhibition
Fc1cccc(COc2ccc(Nc3ncnc4sc(-c5cccs5)cc34)cc2Cl)c1	6.81%
CC1=C(C(=O)Nc2ccc3[nH]ncc3c2)C(c2ccc(F)cc2)NC(=O)N1 (stereo not drawn)	14.7%
CCn1c(-c2nonc2N)nc2c(N3CCCC3)nccc21	-0.31%
NS(=O)(=O)c1ccc(N/N=C2\C(=O)Nc3ccc(C(=O)NCCc4c[nH]cn4)cc32)cc1	7.55%
COc1cc2ncn(-c3cc(O[C@@H](C)c4ccccc4Cl)c(C(N)=O)s3)c2cc1OC	24.3%
CN1CCC(C(=O)Nc2n[nH]c3nnc(-c4ccccc4)cc23)CC1	4.99%
Cn1cc(C=C2C(=O)Nc3cccnc32)c2ccccc21	47.8%
COc1ccc(-c2nn3ncccc3c2-c2ccnc(Nc3ccc(Cl)c(C(F)(F)F)c3)n2)cc1	4.12%
NC(=O)c1cccc(Nc2nccc(Nc3cccc4[nH]ncc34)n2)c1	4.68%
COc1ccc(-c2ccncc2)cc1C(N)=O	7.43%
CS(=O)(=O)CCN(CC#N)Cc1ccc(-c2ccc3ncnc(Nc4ccc(OCc5cccc(F)c5)c(Cl)c4)c3c2)o1	-0.34%
CNC(=O)c1cncc(/C=C/c2c(Cl)cccc2Cl)c1	1.39%
CCn1c(-c2nonc2N)nc2c(C#CC(C)(C)O)nc(CN3CCCC3)cc21	-0.76%
COc1ccccc1Nc1ncc(-c2ccccc2)o1	13.1%
Cc1nn(C)c2cc(N(C)c3ccnc(Nc4cccc(S(N)(=O)=O)c4)n3)ccc12	11.4%
CCn1c(-c2nonc2N)nc2cncc(C(=O)N3CC[C@H](N)C3)c21	2.58%

SMILES	inhibition
O=C(Nc1n[nH]c2nc(-c3ccco3)c(Br)cc12)C1CC1	7.26%
COc1ccc(-c2coc3ncnc(N)c23)cc1	6.72%
O=C1NC(=O)C(c2cccc(Cl)c2)=C1Nc1ccc(O)c(Cl)c1	21.3%
CS(=O)(=O)CCNCc1ccc(-c2ccc3ncnc(Nc4ccc(OCc5cccc(F)c5)c(C(F)(F)F)c4)c3c2)o1	3.38%
O=C1NC(=O)C(c2ccccc2Cl)=C1Nc1cccc(O)c1	2.97%
COc1cc2ncn(-c3cc(OCc4ccccc4Cl)c(C(N)=O)s3)c2cc1OC	13.2%
Nc1ncnc2occ(-c3ccc(NC(=O)Nc4cccc(C(F)(F)F)c4)cc3)c12	34.4%
COc1cc(C=NNc2ncnc3c2cnn3-c2ccccc2)ccc1O	7.58%
CC1=C(C(=O)Nc2ccc3[nH]ncc3c2)C(c2ccc(Cl)c(Cl)c2)CC(=O)N1 (stereo not drawn)	14.1%
NC(=O)c1ccc(-c2nc(-c3ccccn3)c(-c3ccc4c(c3)OCO4)[nH]2)cc1	1.9%
COc1cccc(-n2ncc3c(N/N=C/c4cccc(F)c4)ncnc32)c1	-0.4%
Cc1nnc(-c2ccc(C)c(-c3ccc(C(=O)Nc4cccc(C#N)c4)cc3)c2)o1	3.98%
N#Cc1c(NC(=O)c2cccc3ccccc23)sc2c1CCCC2	4.55%
Cc1ccc(NC(=O)c2ccnc(N3CCCC3)c2)cc1-c1ccc(C(=O)NCC2CC2)cc1	4.11%
COc1cc2ncn(-c3cc(OCc4ccccc4C(F)(F)F)c(C(N)=O)s3)c2cc1OC	18.2%

biological target: Fibroblast growth factor receptor 4 (Homo sapiens) (UniProt P22455); details: at 0.1 µM;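 further: values are mean percent inhibition of FGFR4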
Sequence (P22455 22-802 limits assumed): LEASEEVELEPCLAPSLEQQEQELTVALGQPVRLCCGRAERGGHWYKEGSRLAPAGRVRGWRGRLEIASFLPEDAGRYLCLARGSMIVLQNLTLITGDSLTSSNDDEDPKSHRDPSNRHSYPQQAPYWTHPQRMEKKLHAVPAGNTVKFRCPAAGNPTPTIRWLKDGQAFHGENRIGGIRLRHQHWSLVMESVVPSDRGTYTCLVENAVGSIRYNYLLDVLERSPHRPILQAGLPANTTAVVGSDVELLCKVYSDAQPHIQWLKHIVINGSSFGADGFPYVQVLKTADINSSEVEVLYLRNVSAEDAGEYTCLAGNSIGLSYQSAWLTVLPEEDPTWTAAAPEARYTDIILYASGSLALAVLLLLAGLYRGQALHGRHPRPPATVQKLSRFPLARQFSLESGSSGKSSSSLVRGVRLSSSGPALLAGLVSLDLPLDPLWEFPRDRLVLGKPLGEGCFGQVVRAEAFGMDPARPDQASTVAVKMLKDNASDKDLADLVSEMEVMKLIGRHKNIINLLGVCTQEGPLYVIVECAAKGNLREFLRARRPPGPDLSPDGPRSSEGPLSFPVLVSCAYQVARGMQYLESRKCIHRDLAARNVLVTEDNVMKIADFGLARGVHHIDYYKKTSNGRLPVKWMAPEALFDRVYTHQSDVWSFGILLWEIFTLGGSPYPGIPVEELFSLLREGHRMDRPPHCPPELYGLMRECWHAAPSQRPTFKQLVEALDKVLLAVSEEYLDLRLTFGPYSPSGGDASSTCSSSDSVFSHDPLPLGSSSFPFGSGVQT

SMILES	inhibition
Fc1cccc(COc2ccc(Nc3ncnc4sc(-c5cccs5)cc34)cc2Cl)c1	0.35%
CC1=C(C(=O)Nc2ccc3[nH]ncc3c2)C(c2ccc(F)cc2)NC(=O)N1 (stereo not drawn)	1.22%
CCn1c(-c2nonc2N)nc2c(N3CCCC3)nccc21	3.05%
NS(=O)(=O)c1ccc(N/N=C2\C(=O)Nc3ccc(C(=O)NCCc4c[nH]cn4)cc32)cc1	4.66%
CC(C)=Cc1cccc2c1/C(=N/Nc1ccc(S(N)(=O)=O)cc1)C(=O)N2	4.09%
COc1cc2ncn(-c3cc(O[C@H](C)c4ccccc4Cl)c(C(N)=O)s3)c2cc1OC	3.73%
COc1cc2ncn(-c3cc(O[C@@H](C)c4ccccc4Cl)c(C(N)=O)s3)c2cc1OC	0.49%
CN1CCC(C(=O)Nc2n[nH]c3nnc(-c4ccccc4)cc23)CC1	-8.44%
Cn1cc(C=C2C(=O)Nc3cccnc32)c2ccccc21	2.46%
COc1ccc(-c2nn3ncccc3c2-c2ccnc(Nc3ccc(Cl)c(C(F)(F)F)c3)n2)cc1	0.28%
NC(=O)c1cccc(Nc2nccc(Nc3cccc4[nH]ncc34)n2)c1	1.28%
COc1ccc(-c2ccncc2)cc1C(N)=O	2.74%
CS(=O)(=O)CCN(CC#N)Cc1ccc(-c2ccc3ncnc(Nc4ccc(OCc5cccc(F)c5)c(Cl)c4)c3c2)o1	0.11%
CNC(=O)c1cncc(/C=C/c2c(Cl)cccc2Cl)c1	1.14%
CCn1c(-c2nonc2N)nc2c(C#CC(C)(C)O)nc(CN3CCCC3)cc21	-0.75%
COc1ccccc1Nc1ncc(-c2ccccc2)o1	-2.79%

SMILES	inhibition
Cc1nn(C)c2cc(N(C)c3ccnc(Nc4cccc(S(N)(=O)=O)c4)n3)ccc12	-9.61%
CCn1c(-c2nonc2N)nc2cncc(C(=O)N3CC[C@H](N)C3)c21	-6.25%
O=C(Nc1n[nH]c2nc(-c3ccco3)c(Br)cc12)C1CC1	-0.77%
COc1ccc(-c2coc3ncnc(N)c23)cc1	-5.79%
O=C1NC(=O)C(c2cccc(Cl)c2)=C1Nc1ccc(O)c(Cl)c1	-2.1%
O=C1NC(=O)C(c2ccccc2Cl)=C1Nc1cccc(O)c1	1.92%
COc1cc2ncn(-c3cc(OCc4ccccc4Cl)c(C(N)=O)s3)c2cc1OC	-5.86%
Nc1ncnc2occ(-c3ccc(NC(=O)Nc4cccc(C(F)(F)F)c4)cc3)c12	-1%
COc1cc(C=NNc2ncnc3c2cnn3-c2ccccc2)ccc1O	4.25%
CC1=C(C(=O)Nc2ccc3[nH]ncc3c2)C(c2ccc(Cl)c(Cl)c2)CC(=O)N1 (stereo not drawn)	1.31%
NC(=O)c1ccc(-c2nc(-c3ccccn3)c(-c3ccc4c(c3)OCO4)[nH]2)cc1	4.19%
COc1cccc(-n2ncc3c(N/N=C/c4cccc(F)c4)ncnc32)c1	-3.35%
Cc1nnc(-c2ccc(C)c(-c3ccc(C(=O)Nc4cccc(C#N)c4)cc3)c2)o1	2.08%
N#Cc1c(NC(=O)c2cccc3ccccc23)sc2c1CCCC2	-2.84%
Cc1ccc(NC(=O)c2ccnc(N3CCCC3)c2)cc1-c1ccc(C(=O)NCC2CC2)cc1	-8.29%
COc1cc2ncn(-c3cc(OCc4ccccc4C(F)(F)F)c(C(N)=O)s3)c2cc1OC	-3.31%
